Shown are actives, neighbours in structure and some others; about 12% of the full set was active somewhere.
SARS PLpro yeast: blocks SARS-CoV papain-like protease in a yeast assay. S. cerevisiae expressing SARS-CoV PLpro, growth rescue. Potency, µM (top dose mostly 32.9 µM), without a hit: at the highest dose activity, positive = growth rescue, usual class: activators. actives 0.19% (n = 330,000). AID 485353; note: potency is the fitted concentration of half-maximal effect; 0% is about no effect; nearly all actives have a fitted effect of over 55% in size
NS1 inh: influenza NS1 inhibition. Potency, µM (doses to about 46.1 µM), for inactives: at the top dose activity, positive = more growth. actives 0.4% (n = 270,000). AID 2326; note: potency is the fitted concentration of half-maximal effect; actives are rising curves; nearly all actives have a fitted effect of over 50% in size
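Compounds were scored for reversing the slow growth caused by influenza A NS1 in S. cerevisiae, measured by optical density at 600 nm. Assay medium contained 2% galactose at pH 6.0; NS1-free yeast of the same strain were the positive control.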
Shiga inhibitor: inhibitors of Shiga toxin in Vero cells. Vero cells, Shiga toxin protein synthesis inhibition reporter. inhibition, % at 38.7 µM. actives 9.2% (n = 290,000); in the data active = inhibition mostly above about 28%, no sharp cut-off; inactive = mostly below about 43%; note: 0% is about no effect
Cycloheximide cs: affects cycloheximide protein synthesis inhibition readout, counter-screen; actives 12% (n = 300,000); max response, %; AID 2314; cell reporter, cycloheximide protein synthesis inhibition counterscreen; in the data active = max response mostly above about 13%, no sharp cut-off; inactive = mostly below about 14%; note: read at 38.3 µM for the half of the compounds with a filed dose; 0% is about no effect
* marks the source's active call; other numbers are inactive results; i = inactive; u = inconclusive; x = no result shown; + = active, no number; ! = repeats disagree. Unless noted, calls come from the whole dose curve.

SMILES	SARS PLpro yeast	NS1 inh	Shiga inhibitor	Cycloheximide cs
COc1ccccc1N1CCN(Cc2cc(Br)c(O)c3ncccc23)CC1	u	-93.8%	-13.9	-4.5
O=C(Nc1ccccn1)Nc1ccccc1Cl	-9.0%	-13.7%	50.2*	32.0*
O=C(c1cc(-c2cccc(Cl)c2)on1)N1CCOCC1	-6.6%	-9.9%	137.0*	25.1*
C/C(=N\NC(=O)c1ccccc1O)c1c(O)n(Cc2ccccc2)c(=O)[nH]c1=O	4.0%	4.2%	51.0	25.1*
Cc1c(C(=O)N2CCN(c3ccccn3)CC2)oc2ccccc12	1.5%	-40.2%	66.5*	20.3*
O=C(CNC(=O)c1ccccc1F)N/N=C\C=C\c1ccccc1	u	10.3%	15.3	-2.5
CCN(CC)S(=O)(=O)c1ccc(C(=O)Nc2ccc3c(c2)OCO3)cc1	3.8%	x	32.0	5.7
Cc1ccc(CNc2ccc3c(c2)OCO3)c(C)c1	x	-0.6%	90.7*	43.9*
CCOC(=O)NC1(NCC(C)C)Oc2ccccc2O1	-6.4%	0.0%	-8.0	6.4
CC(C)NC(=O)CCCc1ccccc1	5.6%	-17.7%	58.2*	26.7*
Cc1nnc(SCC(=O)NCCc2ccccc2)s1	-0.1%	5.3%	16.0	-1.7
Cc1cc(C)nc(SCC(=O)Nc2ncc3c(n2)CC(C)(C)CC3=O)n1	-0.1%	-19.9%	26.4	-4.0
O=C(CCNC(=O)c1ccccc1Cl)OCC(=O)c1ccccc1	1.4%	-2.2%	28.6	8.9
O=C1C(Cl)=C(N2CCOCC2)C(=O)N1CCc1ccccc1	-3.4%	-4.1%	133.5*	47.0*
CN(C)C(=O)c1ccccc1NC(=O)Cc1cccc2ccccc12	4.1%	-6.5%	-8.0	-0.4
O=C(Nc1ccccn1)c1ccco1	0.6%	1.1%	97.9	45.2*
CCOC(=O)c1cn2nc(Oc3ccc(C(=O)OC)cc3)ccc2n1	0.3%	-2.9%	-1.4	1.0
O[C@]1(c2ccccc2)c2ccccc2NC2=NCCN21	x	0.0%	x	x
Cc1ccsc1C(=O)NNC(=O)C1C2C=CC(C2)C1C(=O)O (centres undefined)	-7.4%	u	96.5*	120.7*
O=C(CSc1ncccn1)N1CCc2ccccc2C1	0.2%	7.5%	27.5	13.6*
O=[N+]([O-])c1cccc(-c2noc(-c3cccs3)n2)c1	0.2%	0.0%	77.7*	34.0*
O=C(O)c1ccc(N2C(=O)CC(N3CCN(c4cccc(C(F)(F)F)c4)CC3)C2=O)cc1 (centres undefined)	-4.7%	6.6%	13.6	-1.2
O=C1NCCN(Cc2ccc(Cl)c(F)c2)C1CC(=O)N1CCCO1 (centres undefined)	-0.9%	9.2%	38.3	13.0*
CCC(C)NC(=O)Nc1ccc(Br)cc1 (centres undefined)	-0.3%	x	79.4*	32.4*
Cn1c(CN2CCCCC2)nc2cc(NC(=O)c3ccccc3Cl)ccc21	-0.8%	5.3%	72.4*	44.2*
SMILES	SARS PLpro yeast	NS1 inh	Shiga inhibitor	Cycloheximide cs
Cc1ccc(NC(=O)C2=C(c3ccccc3)S(=O)(=O)CCS2(=O)=O)cc1	5.6%	x	21.6	34.1*
CC(C)=CC(=O)Nc1nc2ccc([N+](=O)[O-])cc2s1	-2.3%	-3.9%	55.1*	44.5*
CCOC(=O)C1(Cc2cccc(Cl)c2)CCCN(C(=O)c2cn[nH]c2)C1 (centres undefined)	x	4.4%	1.4	-1.7
Cc1ccc(-c2nc3ccccc3s2)cc1NC(=S)NC(=O)c1cccc2ccccc12	13.9%	u	80.5*	34.8*
COc1nc(-c2ccc(Cl)cc2)ccc1-c1noc(-c2ccco2)n1	-8.1%	1.0%	25.9	-1.8
Cc1cccc(OCC(=O)Nc2ccc3c(c2)nc(CCN2CCCCC2)n3C)c1	u	-2.0%	-6.9	-1.9
O=C(Nc1cnn(Cc2ccc(Cl)cc2Cl)c1)c1noc2c1CCCC2	-52.0%	x	11.2	14.3*
CC(=O)c1ccc(NC(=O)C(C)OC(=O)/C=C/c2ccco2)cc1 (centres undefined)	-1.7%	x	x	x
COc1ccc(C(=O)N2CCCC(Nc3ccc(C)c(C)c3)C2)cc1F (centres undefined)	-4.7%	-17.9%	47.2	29.6*
O=C(c1cnn(C(=O)CN2CCCC2=O)c1)c1ccccc1O	-10.5%	x	x	x
Cc1ccc(O)c(NC(=O)c2cc(-c3ccccc3Cl)on2)c1	-1.8%	8.6%	78.1*	34.3*
CCOC(=O)c1cc2c(=O)c3ccccc3oc2nc1C	-2.7%	0.1%	102.8*	39.9*
COc1ccc(NC(c2ccccc2F)P(=O)(Oc2ccccc2)Oc2ccccc2)cc1 (centres undefined)	2.6%	-3.4%	15.0	6.3
c1cncc(-c2nc3ccccc3o2)c1	-1.6%	-5.8%	39.5	20.9*
O=C(NC1CCCC1)c1ccccc1OCc1ccccc1	0.2%	x	-16.6	-1.0
O=C(Cc1csc(-c2ccccc2)n1)NCc1ccc(F)cc1	-28.5%	-10.8%	3.8	-1.4
Fc1cccc(NC(=S)NCc2ccccn2)c1	-9.4%	6.2%	94.0*	49.9*

Screening data: PubChem BioAssay, National Center for Advancing Translational Sciences (NCATS)
